Source: PubChem (National Center for Advancing Translational Sciences (NCATS))
Shiga inhibitor = blocks Shiga toxin action in Vero cells | inhibition, % at 38.7 µM | 290,000 compounds, 9.2% hits | Vero cells, Shiga toxin protein synthesis inhibition reporter; in the data active = inhibition mostly above about 28%, no sharp cut-off; inactive = mostly below about 43%; note: 0% is about no effect
NS1 inh = influenza NS1 inhibition | 270,000 compounds, 0.4% hits | AID 2326 | Potency, µM (highest dose often 46.1 µM), without a hit: at the highest dose activity, positive = more growth; calls by dose curve; note: potency is the fitted concentration of half-maximal effect; actives are rising curves; nearly all actives have a fitted effect of over 50% in size
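Growth recovery, yeast-based: influenza A NS1 expressed in S. cerevisiae causes slow growth, and suppressors are detected by OD600. The parent strain without NS1 is used as positive control.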
Pf growth 96h = inhibits malaria parasite growth, 96 h; P. falciparum luciferase reporter growth, 96 h; Potency, µM (titrated, usually from 28.7 µM), for the others: at the highest dose activity change, negative = inhibition, hits mostly inhibitors; 320,000 compounds, 6.9% hits; AID 504834; note: potency is the fitted concentration of half-maximal effect; % is set by controls: 0 for no effect and ±100 for the full control effect
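Delayed-death screen, second-generation endpoint: infected erythrocytes, 2% hematocrit, 0.05% parasitemia final; 96 hours at 37 C, 5% CO2; luciferase detection reagent; luminescence decrease equals reduced growth.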
Giardia FBPA inh = inhibitors of Giardia lamblia fructose-1,6-bisphosphate aldolase | purified Giardia FBPA | Potency, µM (top dose mostly 59.6 µM), inactives show at the highest dose activity, negative = inhibition, hits mostly inhibitors | 290,000 compounds, 0.71% hits; note: potency is the fitted concentration of half-maximal effect; % is set by controls: 0 for no effect and ±100 for the full control effect; nearly all actives have a fitted effect of over 55% in size
Target sequence (A8B2U2 whole entry, looked up): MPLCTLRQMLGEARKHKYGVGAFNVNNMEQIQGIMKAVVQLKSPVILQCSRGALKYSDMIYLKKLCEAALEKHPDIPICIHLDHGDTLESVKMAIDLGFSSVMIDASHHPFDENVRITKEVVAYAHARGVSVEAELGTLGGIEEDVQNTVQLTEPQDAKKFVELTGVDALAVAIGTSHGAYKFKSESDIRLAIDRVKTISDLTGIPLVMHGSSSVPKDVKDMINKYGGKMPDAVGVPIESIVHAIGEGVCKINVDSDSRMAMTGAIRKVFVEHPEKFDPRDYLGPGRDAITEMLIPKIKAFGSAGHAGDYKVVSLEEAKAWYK
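40 nM FBPA preincubated 10 min at RT with compound (up to 57.5 uM final), then substrate plus GAPDH/TPI/NAD/arsenate coupling and diaphorase/resazurin added. Fluorescence read after 20 min at RT, 525/598 nm.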
CHX counter = counter-screen for Shiga toxin inhibitors: cycloheximide protein synthesis inhibition | cell reporter, cycloheximide protein synthesis inhibition counterscreen | max response, % | 300,000 compounds, 12% hits; in the data active = max response mostly above about 13%, no sharp cut-off; inactive = mostly below about 14%; note: read at 38.3 µM for the half of the compounds with a filed dose; 0% is about no effect
Pf growth 48h = P. falciparum growth inhibition at 48 hours (one generation); 310,000 compounds, 5.9% hits; P. falciparum luciferase growth in erythrocytes, 48 h; Potency, µM (top dose mostly 28.7 µM), without a hit: top-dose activity change, negative = inhibition, most hits filed as inhibitors; note: potency is the fitted concentration of half-maximal effect; % is set by controls: 0 for no effect and ±100 for the full control effect
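Compounds are pin-transferred into medium, infected erythrocytes (2% hematocrit, 0.1% parasitemia final) are added, and plates sit one parasite generation at 37 C in 5% CO2. Detection reagent is then added and luminescence measured.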
* = called active by the depositor; ? = inconclusive; nt = no result shown; [ ] = remark or other dose. Hits are enriched below; roughly 21% of the tested compounds scored in any of these assays. Unless noted, calls come from the whole dose curve; as a rule, active = well fitted curve in the direction sought with a large enough effect; inconclusive = small, poorly fitted or top-dose-only effect, or another doubt; inactive = no such curve, though single readings can be large; an effect the other way counts as inactive or inconclusive.

SMILES	Shiga inhibitor	NS1 inh	Pf growth 96h	Giardia FBPA inh	CHX counter	Pf growth 48h
N#CCOC(=O)[C@H](Cc1ccccc1)N1C(=O)c2ccccc2C1=O	20	-1%	4%	-3%	-2	-14%
Cc1ccc(C(=O)Nc2nnc(C)s2)o1	-3	-3%	11%	-2%	10	nt
O=NN(Cc1ccc(Cl)cc1)[C@@H](C(=O)O)c1ccccc1	nt	-6%	nt	nt	nt	nt
CCCc1c(C(=O)Nc2cc(C)on2)cnn1-c1ccccc1	15	1%	9.3µM*	2%	-1	?
CCOc1cc(S(=O)(=O)N2CCCCC2)ccc1F	-21	-6%	nt	-3%	-1	4%
CCOC(=O)c1c(C)[nH]c(N=Nc2ccccc2)c1C	82*	-82%	9%	-10%	54*	nt
O=C(O)CCn1c(-c2ccccn2)nc2ccccc21	40	14%	?	-4%	11*	10%
COc1ccccc1CNc1ncncc1-c1ccccc1OC	nt	nt	nt	14%	nt	nt
CC(NC(=O)CCl)c1ccccc1Br (configuration not stated)	-1	2%	1.5µM*	-18%	7	1.5µM*
O=C(CSCc1ccc(Cl)cc1)N/N=C/c1ccc(Cl)cc1Cl	-19	7%	?	1%	-2	7%
CCCCC/C=C\C[C@H](O)/C=C/c1cccc(C[C@H](O)CCCCO)n1	-7	-5%	?	-10%	-2	13µM*
CC1C(=O)N2CCCc3cc(NC(=O)CC(C)(C)C)cc1c32 (configuration not stated)	11	11%	17%	2%	-5	-7%
S=C(Nc1ccc(Cl)cc1)NC1CC2CCCC(C1)N2C1CCCC1 (configuration not stated)	29	5%	12µM*	0%	-1	10µM*
COC(=O)N1C2CC(=O)O[C@@H]3c4cc5c(cc4[C@]1(C)[C@@]3(Br)c1ccccc12)OCO5	nt	nt	nt	4%[12.9 µM]	nt	nt
CCCNC(=O)c1cc(-c2ccc3c(c2)OCO3)on1	86*	-2%	-7%	2%	31*	119%
O=C(Nc1ccnc(=O)[nH]1)c1sc2ccccc2c1Cl	-6	-41%	98%	5%	-1	54%
COc1ccc(N2CCN(c3nc4c(C)cccn4c(=O)c3C=C(C#N)C#N)CC2)cc1	-11	0%	-12%	0%	-3	-12%
Cc1ccccc1Cn1ccc(NC(=O)c2cc3nc(-c4ccco4)cc(C(F)(F)F)n3n2)n1	29	-18%	36%	12%	-2	-64%
O=C(Cn1c2[n+](c3ccccc31)CC(O)CS2)c1ccccc1 (configuration not stated)	-8	1%	64%	1%	7	2.1µM*
COC(=O)c1ccc2nc(NC(=O)CSCC(=O)OCC(=O)c3ccccc3)sc2c1	34	-25%	19%	0%	36*	32%
COC(=O)c1sc(NC(=O)COc2ccccc2C)nc1C	56	nt	262%	0%	21*	38%
CC(=O)N1N=C(c2cccnc2)OC1c1ccc(C(C)C)cc1 (configuration not stated)	18	-2%	82%	1%	12	19%
COc1ccc(N(CC(=O)NC2CCCC2)C(=O)Cn2nnc(-c3ccc(C)cc3)n2)cc1OC	-5	-13%	10µM*	-2%	-5	?
O=C(N/N=C/c1ccccc1F)NC1CCCCC1	33*	-2%	-4%	2%	18*	157%
Cc1ccc(NC(=O)c2ccc(OCC3CCCO3)cc2)nc1 (configuration not stated)	nt	nt	104%	nt	nt	85%
SMILES	Shiga inhibitor	NS1 inh	Pf growth 96h	Giardia FBPA inh	CHX counter	Pf growth 48h
COc1cc(C(CC(=O)N2CCCC2)c2c(OC)cc(OC)c3c(-c4ccccc4)cc(=O)oc23)cc(OC)c1OC (configuration not stated)	7	-6%	3.7µM*	-7%	6	5.2µM*
Cc1cccc(Nc2nc(N)c([N+](=O)[O-])c(N3CC(C)CC(C)C3)n2)c1 (configuration not stated)	-2	16%	?	-9%	-4	13µM*
Cc1cccn2cc(-c3cccc(NC(=O)c4cccs4)c3)nc12	71*	-2%	2%	-1%	32*	-19%
CC(=O)c1ccc(S(=O)(=O)N(C)CCCC(=O)N(C)Cc2c(F)cccc2Cl)cc1	-3	-1%	12µM*	2%	-7	?
CC1Cc2ccccc2N1C(=O)CCn1cccn1 (configuration not stated)	11	9%	7%	8%	3	-2%
COc1ccc(N2CCN(CC(O)COCCOc3ccc(Br)cc3)CC2)cc1 (configuration not stated)	14	-10%	-28%	-14%	-3	-8%
CC(=O)N1CCC(C(=O)NC2CCCc3c2cnn3-c2cc(F)cc(F)c2)CC1 (configuration not stated)	9	3%	-12%	nt	-1	-18%
Cn1c(=O)c(-c2ccccc2)nc2cnc(Oc3ccccc3)nc21	nt	nt	nt	1%	nt	nt
CC(C)[C@H]1CN=C2N(CCNC(=O)CCC3CCCCC3)[C@H](Cc3ccc(O)cc3)CN21	11	-1%	?	-9%	0	9.3µM*
CC(C)CCNC(=O)c1csc2c1CCCCC2	55*	nt	-12%	0%	47*	23%
O=C(N[C@H]1CP(=O)(Oc2ccccc2)O[C@H](COCc2ccccc2)[C@H]1O)C(Cl)(Cl)Cl (some centres not stated)	-2	2%	12µM*	-7%	25*	?
Cc1ccc(Oc2ccc(S(=O)(=O)Nc3ccc(C(=O)O)cc3)cc2)cc1	nt	nt	22%	nt	nt	-19%
COc1cc(C(=O)NCC(=O)N/N=C(/C)c2cccs2)cc(OC)c1OC	-15	-3%	1.7µM*	2%	1	0%
COc1ccc(-c2cc3nc(C)cc(-c4ccc(OC)cc4)n3n2)cc1	nt	15%	?	3%	4	?
COC(=O)C1=C[C@@H](C(=O)OC)[C@@H]2C3=C(C(=O)C2(C)C)[C@H](c2ccccc2)[C@@H]2C(=O)N(c4ccccc4)C(=O)[C@@H]2[C@@H]3C1	-9	nt	nt	-8%	-3	nt
CC(NC(=O)c1cc(S(=O)(=O)N2CCOCC2)ccc1F)c1ccc(-n2ccnc2)cc1 (configuration not stated)	nt	nt	9.3µM*	nt	nt	-22%
Cc1cc(N)c2cc(OCCOc3ccc4nc(C)cc(N)c4c3)ccc2n1	nt	-43%	nt	nt	nt	nt
CCOc1cc(C2Nc3ccccc3C(=O)N2c2ccccc2)ccc1O (configuration not stated)	43	-7%	?	3%	19*	nt
CCOC(=O)C1CCN(S(=O)(=O)c2ccc3c(c2)CC(C)N3C(=O)C2CCC2)CC1 (configuration not stated)	-3	-24%	?	10%	4	-20%
Fc1ccc(NC(=S)Nc2ccc(Br)cc2)cc1	5	-50%	?	-8%	33*	20%
CCCC/C(C)=N/NC(=O)Nc1ccccc1	41*	10%	23%	-4%	18*	5%
COc1cccc(NC(=O)c2cc3ccccc3cc2OC)c1	108*	-3%	?	0%	55*	92%
COC1(OC)C(/C=C/c2ccc(Cl)cc2)C(C#N)(C#N)C1(OC)OC (configuration not stated)	41*	-17%	?	-18%	19*	?
